# Source: PubChem BioAssay
# Calls of active or inactive are those of the source.
# Tests used:
# [1] = small molecules captured by biotinylated probe aFSTL3 – biochemical, small-molecule microarray, fluorescence 635/667, stem cell growth factor project, primary screen (AID 1064); conditions: higher = more signal;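 note: measures binding of the biotinylated anti-FSTL3 antibody to printed compounds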
# [2] = binders from COS7 lysate, DM2A8 probe, primary screen, torsin A project, cell lysate, small-molecule microarray, fluorescence 635/667 (AID 1065); conditions: higher = more signal, COS7 lysate expressing mutant human TOR1A
# [3] = small molecules captured by biotinylated probe aFGF2 – biochemical, small-molecule microarray, fluorescence 635/667, stem cell growth factor project, primary screen (AID 1067); conditions: higher = more signal;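 note: measures binding of biotinylated aFGF2 protein to printed compounds on slides; z-score merges feature fluorescence and signal-to-noise across triplicate slides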
# [4] = small molecules captured by biotinylated probe aFGF10 – biochemical, small-molecule microarray, fluorescence 635/667, stem cell growth factor project, primary screen (AID 1071); conditions: higher = more signal;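 note: score merges 667 nm spot intensity and signal to noise from triplicate slides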
# [5] = molecular target: Neurogenic locus notch homolog protein 2 (Homo sapiens) (UniProt Q04721); assay: small molecules binding Notch2 protein – biochemical, small-molecule microarray, 635 nm fluorescence, stem cell growth factors, primary screen (AID 1073); conditions: higher = more signal
# [6] = molecular target: Pro-neuregulin-1, membrane-bound isoform (Homo sapiens) (UniProt Q02297); assay: small molecules binding neuregulin-1 protein – biochemical, small-molecule microarray, fluorescence 635/667, psychiatric disease protein project, primary screen (AID 1075); conditions: NRG1 binding, 635 nm fluorescence, higher = more signal;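 note: score combines 667 nm spot fluorescence with signal to noise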
# Sequence of Pro-neuregulin-1, membrane-bound isoform (Homo sapiens) (Q02297 whole entry, looked up, the tested form may be a part, canonical isoform): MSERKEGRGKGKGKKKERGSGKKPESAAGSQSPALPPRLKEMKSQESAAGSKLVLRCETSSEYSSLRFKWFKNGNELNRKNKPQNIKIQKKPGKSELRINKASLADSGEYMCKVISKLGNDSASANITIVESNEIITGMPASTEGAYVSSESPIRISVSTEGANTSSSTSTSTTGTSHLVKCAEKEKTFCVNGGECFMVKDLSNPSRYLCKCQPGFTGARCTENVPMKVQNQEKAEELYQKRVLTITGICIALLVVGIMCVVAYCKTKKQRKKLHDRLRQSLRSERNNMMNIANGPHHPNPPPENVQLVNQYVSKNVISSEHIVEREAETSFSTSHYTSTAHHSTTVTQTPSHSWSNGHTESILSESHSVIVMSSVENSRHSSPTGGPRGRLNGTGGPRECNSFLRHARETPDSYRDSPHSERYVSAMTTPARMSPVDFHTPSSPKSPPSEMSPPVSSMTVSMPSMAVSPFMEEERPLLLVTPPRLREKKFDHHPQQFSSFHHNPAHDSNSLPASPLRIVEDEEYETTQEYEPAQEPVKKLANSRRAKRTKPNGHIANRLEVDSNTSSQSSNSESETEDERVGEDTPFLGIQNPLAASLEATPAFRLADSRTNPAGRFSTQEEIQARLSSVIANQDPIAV
# [7] = test system: Neuregulin-1 EGF-like domain; assay: small molecules binding NRG1 EGF domain – biochemical, small-molecule microarray, 635 nm fluorescence, primary screen (AID 1081); conditions: higher = more signal;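 note: binding of the protein to compounds printed on small-molecule microarray slides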
# [8] = FRG1 expression reporter modulators in myotubes – cell-based, C2C12 myotubes, firefly/Renilla luciferase, luminescence, FRG1 inhibition for FSHD, primary screen (AID 1084); conditions: FRG1 promoter luciferase, higher = more signal, called active from +8 up or from −8 down
# [9] = small molecules captured by biotinylated probe aFST – biochemical, small-molecule microarray, fluorescence 635/667, stem cell growth factor project, primary screen (AID 1086); conditions: higher = more signal;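 note: score merges 667 nm fluorescence with signal-to-noise of each printed compound spot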
# [10] = binders of probe aHhip on microarray, primary screen, stem cell growth factor project, biochemical, small-molecule microarray, fluorescence 635/667 (AID 1087); conditions: higher = more signal;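 note: score merges spot fluorescence at 667nm with spot signal to noise ratio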
# [11] = test system: PRMT1 (protein arginine N-methyltransferase 1); assay: small molecules binding arginine methyltransferase PRMT1 – biochemical, small-molecule microarray, 635 nm fluorescence, primary screen (AID 1088); conditions: higher = more signal;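 note: binding of Prmt1 protein to compounds spotted on small-molecule microarray slides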
# [12] = growth effects on S. cerevisiae YJM789 – YJM789 clinical isolate, OD600, 24 h, basal, primary screen (AID 1089); conditions: higher = more signal, called active from +8 up or from −8 down;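 note: growth of clinical yeast isolate S. cerevisiae YJM 789 seeded 1000 cells per well; test concentration not given here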
# [13] = S. pombe growth modifiers, basal conditions – strain 972, OD600, 24 h, no modulator, primary screen (AID 1090);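 note: basal condition with compound alone and no growth modifier present; test concentration not given here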; conditions: S. pombe 972 growth, higher = more signal, called active from +8 up or from −8 down
# [14] = budding yeast growth modifiers under rapamycin – strain BY4716, OD600, 96 h, primary screen (AID 1091); note: test concentration not given here; conditions: S. cerevisiae BY4716 + rapamycin, higher = more signal, called active from +8 up or from −8 down
# [15] = molecular target: Torsin-1A-interacting protein 2 (Homo sapiens) (UniProt Q8NFQ8); assay: small molecules binding lysate-expressed LULL1 – cell lysate, human LULL1 lysate, 635/667 nm fluorescence, primary screen (AID 1092); conditions: small-molecule microarray, hLULL1 lysate binding, 635 nm fluorescence; higher = more signal;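 note: probe is lysate of COS7 cells overexpressing human LULL1; score merges per-feature 667 nm fluorescence with signal-to-noise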
# Sequence of Torsin-1A-interacting protein 2 (Homo sapiens) (Q8NFQ8 whole entry, looked up): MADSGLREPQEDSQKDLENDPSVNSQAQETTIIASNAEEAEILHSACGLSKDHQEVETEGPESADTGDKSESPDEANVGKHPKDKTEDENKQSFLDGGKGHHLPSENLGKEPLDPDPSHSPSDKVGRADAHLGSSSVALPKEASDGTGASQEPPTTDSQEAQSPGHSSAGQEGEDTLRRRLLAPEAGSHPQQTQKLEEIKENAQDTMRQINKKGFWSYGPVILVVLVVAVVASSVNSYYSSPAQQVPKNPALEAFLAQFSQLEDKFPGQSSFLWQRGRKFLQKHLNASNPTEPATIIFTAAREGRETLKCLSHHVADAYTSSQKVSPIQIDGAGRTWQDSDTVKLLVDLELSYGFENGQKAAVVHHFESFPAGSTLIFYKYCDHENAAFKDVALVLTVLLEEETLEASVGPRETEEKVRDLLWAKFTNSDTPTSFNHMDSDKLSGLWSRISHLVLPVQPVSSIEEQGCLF
# [16] = optical density change of DRC41 E. coli – strain DRC41, OD650, 24 h, E. coli filamentation project, primary screen (AID 1093);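 note: MC1000 strain lacking acrAB efflux and sulA so SOS filamentation is blocked; test concentration not given here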; conditions: E. coli DRC41 growth, higher = more signal, called active from +8 up or from −8 down
# [17] = probe aLefty2 binding to arrayed compounds – biochemical, biotinylated probe, 635/667 nm fluorescence, primary screen (AID 1094); conditions: small-molecule microarray, higher = more signal;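 note: score merges spot fluorescence near 667 nm with spot signal-to-noise ratio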
# [18] = test system: Noggin (protein binding on small-molecule microarray); assay: small molecules binding Noggin protein – biochemical, 635/667 nm fluorescence, primary screen (AID 1095); conditions: 635 nm fluorescence, higher = more signal;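 note: score merges 667 nm feature fluorescence with signal to noise over triplicate slides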
# [19] = molecular target: Neurogenic locus notch homolog protein 3 (Homo sapiens) (UniProt Q9UM47); assay: small molecules binding NOTCH3 protein – biochemical, 635/667 nm fluorescence, primary screen (AID 1096); conditions: small-molecule microarray, 635 nm fluorescence, higher = more signal
# Sequence of Neurogenic locus notch homolog protein 3 (Homo sapiens) (Q9UM47 whole entry, looked up): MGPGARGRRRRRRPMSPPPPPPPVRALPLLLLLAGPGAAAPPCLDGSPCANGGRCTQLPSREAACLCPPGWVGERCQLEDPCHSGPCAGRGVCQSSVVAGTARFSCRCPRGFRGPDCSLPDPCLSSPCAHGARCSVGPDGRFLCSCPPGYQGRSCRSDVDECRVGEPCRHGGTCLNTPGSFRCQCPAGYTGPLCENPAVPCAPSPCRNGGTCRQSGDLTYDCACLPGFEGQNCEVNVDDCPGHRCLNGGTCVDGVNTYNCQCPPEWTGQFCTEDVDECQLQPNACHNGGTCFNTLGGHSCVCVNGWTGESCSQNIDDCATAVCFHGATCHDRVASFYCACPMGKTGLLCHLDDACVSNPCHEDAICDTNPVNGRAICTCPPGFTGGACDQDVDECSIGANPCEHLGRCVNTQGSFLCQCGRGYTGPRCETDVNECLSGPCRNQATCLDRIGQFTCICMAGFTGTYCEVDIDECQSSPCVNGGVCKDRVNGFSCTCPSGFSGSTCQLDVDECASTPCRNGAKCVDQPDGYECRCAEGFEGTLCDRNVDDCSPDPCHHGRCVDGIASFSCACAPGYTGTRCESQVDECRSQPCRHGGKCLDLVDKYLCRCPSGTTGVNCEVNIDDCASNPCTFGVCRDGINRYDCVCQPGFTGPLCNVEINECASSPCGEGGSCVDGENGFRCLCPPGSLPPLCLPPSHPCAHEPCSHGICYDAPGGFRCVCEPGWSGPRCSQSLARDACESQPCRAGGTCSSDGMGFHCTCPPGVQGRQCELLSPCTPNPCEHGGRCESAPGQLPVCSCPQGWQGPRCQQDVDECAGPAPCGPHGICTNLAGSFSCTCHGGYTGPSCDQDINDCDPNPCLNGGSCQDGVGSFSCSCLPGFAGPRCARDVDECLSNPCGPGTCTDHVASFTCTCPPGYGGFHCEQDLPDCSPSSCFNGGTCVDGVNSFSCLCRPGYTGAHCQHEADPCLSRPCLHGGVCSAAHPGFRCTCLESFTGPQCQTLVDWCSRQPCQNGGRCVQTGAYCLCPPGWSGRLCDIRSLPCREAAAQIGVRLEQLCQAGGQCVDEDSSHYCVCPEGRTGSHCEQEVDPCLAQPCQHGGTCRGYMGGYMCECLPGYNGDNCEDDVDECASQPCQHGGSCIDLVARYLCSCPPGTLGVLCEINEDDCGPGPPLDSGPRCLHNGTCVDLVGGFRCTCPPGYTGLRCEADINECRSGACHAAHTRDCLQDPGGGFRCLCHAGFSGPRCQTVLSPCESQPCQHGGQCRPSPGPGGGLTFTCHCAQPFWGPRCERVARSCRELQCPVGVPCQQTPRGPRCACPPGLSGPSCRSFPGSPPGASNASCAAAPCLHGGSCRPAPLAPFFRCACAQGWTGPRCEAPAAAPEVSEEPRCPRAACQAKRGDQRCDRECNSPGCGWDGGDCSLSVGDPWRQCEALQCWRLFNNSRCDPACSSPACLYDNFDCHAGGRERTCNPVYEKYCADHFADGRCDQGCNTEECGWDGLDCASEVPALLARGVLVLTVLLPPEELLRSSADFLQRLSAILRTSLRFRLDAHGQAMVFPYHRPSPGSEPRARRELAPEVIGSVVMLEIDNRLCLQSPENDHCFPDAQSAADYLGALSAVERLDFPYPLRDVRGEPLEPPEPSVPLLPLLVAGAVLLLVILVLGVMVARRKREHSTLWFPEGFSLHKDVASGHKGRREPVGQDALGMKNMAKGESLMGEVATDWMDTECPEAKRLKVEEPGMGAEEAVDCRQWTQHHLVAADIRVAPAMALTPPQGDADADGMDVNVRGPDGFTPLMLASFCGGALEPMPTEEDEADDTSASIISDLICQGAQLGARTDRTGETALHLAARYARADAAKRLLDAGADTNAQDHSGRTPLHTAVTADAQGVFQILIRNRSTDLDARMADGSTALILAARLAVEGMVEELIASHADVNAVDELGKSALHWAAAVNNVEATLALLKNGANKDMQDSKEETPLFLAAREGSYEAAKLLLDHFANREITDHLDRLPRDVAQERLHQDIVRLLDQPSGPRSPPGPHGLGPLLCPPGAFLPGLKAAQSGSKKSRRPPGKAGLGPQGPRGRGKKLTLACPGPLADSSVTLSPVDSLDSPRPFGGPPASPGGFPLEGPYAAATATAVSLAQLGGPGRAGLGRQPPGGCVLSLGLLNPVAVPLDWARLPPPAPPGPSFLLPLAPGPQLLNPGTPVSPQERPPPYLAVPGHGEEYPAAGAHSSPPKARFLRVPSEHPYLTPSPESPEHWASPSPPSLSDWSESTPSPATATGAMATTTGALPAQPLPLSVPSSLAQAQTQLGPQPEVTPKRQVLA
# [20] = probe aEGFR binding to arrayed compounds – biochemical, biotinylated probe, 635/667 nm fluorescence, primary screen (AID 1097); conditions: small-molecule microarray, higher = more signal;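 note: probe is a biotinylated anti-EGFR antibody binding compounds printed on slides; score combines fluorescence near 667 nm and signal to noise of each spot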
Structure (SMILES),composite z-score [1],composite z-score [2],composite z-score [3],composite z-score [4],composite z-score [5],composite z-score [6],composite z-score [7],z-score [8],composite z-score [9],composite z-score [10],composite z-score [11],z-score [12],z-score [13],z-score [14],composite z-score [15],z-score [16],composite z-score [17],composite z-score [18],composite z-score [19],composite z-score [20]
CC(C)[C@@H](C(=O)O)n1cc(-c2ccccc2)nn1,0.272,0.692,-0.0894,0.779,0.964,0.648,1.08,0.736 (inactive),0.874,-0.0645,0.0283,-0.0149 (inactive),-0.0883 (inactive),-0.244 (inactive),1.19,-1.44 (inactive),-0.0623,0.192,0.938,0.125
C=CCC(OC(C)=O)[C@@H]1[C@@H](N(Cc2cc3ccccc3o2)C(=O)Cc2ccc(OC)cc2)c2cc(OCCCO)ccc2N1C(=O)Cc1ccc2ccccc2c1 (stereo not given in full),0.0169,-0.94,-0.0348,-0.377,-0.368,-0.359,0.331,-0.906 (inactive),0.0598,0.0505,-0.328,0.225 (inactive),0.232 (inactive),0.738 (inactive),0.783,-0.0576 (inactive),-0.115,-0.507,-1.01,-0.145
C=CCOC(=O)[C@H]1[C@@H]2C(=O)O[C@@H](c3ccccc3)[C@@H](c3ccccc3)N2[C@@H](c2ccc(OCCOC(=O)[C@@H]3C[C@@H]4C(=O)N[C@@H](CC(C)C)C(=O)N4[C@@H]3c3ccc(O)cc3)cc2)[C@]12C(=O)Nc1ccc(I)cc12,-0.185,0.246,-0.158,-0.0479,0.672,1.33,1.29,-1.13 (inactive),-0.0054,0.15,1.58,-3.69 (inactive),0.698 (inactive),3.36 (inactive),2.44,0.452 (inactive),-0.103,1.23,0.752,0.006
C[N+](C)(C)CCCCCCNC(=O)[C@H]1C[C@H]2C(=O)NCC(=O)N2[C@H]1c1cccc(OCCO)c1,-0.513,0.44,-0.0316,0.817,-0.0407,0.205,1.27,2.33 (inactive),-0.393,-0.737,1.22,-0.874 (inactive),0.198 (inactive),0.0891 (inactive),3.07,-0.329 (inactive),-0.133,1.48,1.12,0.208
CC(C)C[C@H]1NC(=O)[C@@H](C)NC(=O)[C@@]23C(=O)N[C@@H](Cc4ccccc4)C2[C@H](C)[C@@]2(C)O[C@H]2C3/C=C/C/C=C\CNC1=O (stereo not given in full),-0.112,-0.0039,-0.185,0.346,0.125,0.483,0.798,1.85 (inactive),-0.141,-0.121,0.938,-0.904 (inactive),-0.721 (inactive),-0.651 (inactive),1.28,-0.64 (inactive),-0.221,0.407,0.596,-0.0615
Cc1ccc(S[C@]2(C(=O)NCC(F)(F)F)CC(=O)N(C3CCCCC3)[C@@H]2c2ccc(CO)cc2)cc1,0.169,0.148,-0.129,0.116,-0.426,1.66,0.631,-2.21 (inactive),0.387,-0.271,1.28,0.565 (inactive),-0.211 (inactive),-0.0121 (inactive),2.9,0.471 (inactive),0.0078,-0.461,-0.107,-0.194
C=CCNC(=O)[C@@H]1[C@H]2C(=O)O[C@H](c3ccccc3)[C@H](c3ccccc3)N2[C@H](c2ccc(O)cc2)[C@@]12C(=O)Nc1ccc(C#CC3(O)CCCCCC3)cc12,-0.258,0.102,-0.1,0.434,0.469,0.606,0.979,0.273 (inactive),-0.0976,-0.0391,0.994,0.154 (inactive),0.0674 (inactive),0.0489 (inactive),1.57,-0.447 (inactive),-0.113,0.553,-0.0051,-0.013
CCOC(=O)C1=CC[C@@H](c2ccccc2)N(S(=O)(=O)C[Si](C)(C)C)[C@H]1c1ccccc1,-0.267,0.505,-0.0181,0.389,1.25,0.652,0.924,-2.47 (inactive),1.25,-0.123,1.08,-0.514 (inactive),0.984 (inactive),0.416 (inactive),2.26,-0.453 (inactive),0.138,0.291,1.09,0.154
C=CCC(OC(C)=O)[C@@H]1[C@@H](N(Cc2cc3ccccc3o2)C(=O)c2cccc3ccccc23)c2cc(OCCCO)ccc2N1C(=O)c1ccc2ccccc2c1 (stereo not given in full),-0.16,-0.267,-0.0993,0.277,-0.0361,-0.223,0.272,-4.21 (inactive),0.296,-0.128,-0.305,0.0315 (inactive),-0.943 (inactive),-0.0147 (inactive),0.583,-0.234 (inactive),0.0826,0.413,0.222,-0.139
COc1ccc(CCNC(=O)[C@@H]2c3ccccc3C(=O)N(CC34CC5CC(CC(C5)C3)C4)[C@H]2c2ccc(CO)cc2)cc1,-0.227,0.0668,0.257,0.239,0.703,1.09,1.24,-1.89 (inactive),-0.0095,0.0972,1.12,-0.543 (inactive),-0.817 (inactive),-0.13 (inactive),2.45,0.573 (inactive),-0.297,1.92,1.06,-0.0828
CCCCN1CC=CC23O[C@@H]4C=CCOC(=O)[C@@H]4[C@H]2C(=O)N(C(CO)C(C)C)[C@@H]3C1=O (stereo not given in full),0.0186,-0.438,-0.124,-0.275,-0.758,-0.397,-0.0125,0.353 (inactive),-0.288,-0.13,-0.453,-0.161 (inactive),-0.325 (inactive),0.752 (inactive),-1.06,-0.505 (inactive),-0.118,-0.319,-0.743,-0.217
O=C1NC(=O)C2C1C=CC(C(O)c1ccc(F)cc1)N2Nc1ccccn1 (stereo not given),0.22,0.472,-0.0634,0.354,0.999,0.906,0.957,0.632 (inactive),0.0731,-0.284,0.477,0.128 (inactive),0.42 (inactive),0.333 (inactive),2.64,-1.83 (inactive),-0.103,-0.0682,-0.0883,-0.0271
O=C1C2C=CC(C(O)c3ccc([N+](=O)[O-])cc3)N(Nc3ccccc3)C2C(=O)N1c1ccccc1 (stereo not given),-0.228,0.0467,0.0589,-0.115,1.4,1.07,1.25,-0.699 (inactive),0.564,0.211,0.44,-0.247 (inactive),0.485 (inactive),0.495 (inactive),2.68,-0.8 (inactive),-0.0469,-0.456,1.03,-0.0509
N[C@@H](Cc1ccccc1)Cn1cc(C2(O)CCCCC2)nn1,-0.337,0.543,-0.0718,-0.244,-0.232,0.138,-0.204,2.2 (inactive),1.27,0.0722,-0.235,-0.692 (inactive),-0.16 (inactive),-0.522 (inactive),0.205,-1.15 (inactive),-0.128,0.112,0.293,-0.14
O=C1O[C@@H](c2ccccc2)[C@@H](c2ccccc2)N2[C@@H](c3ccc(O)cc3)[C@]3(C(=O)Nc4ccc(C#CC5=CCCCC5)cc43)[C@@H](C(=O)N3CCCCCCC3)[C@H]12,2.95,0.905,0.347,0.294,0.861,0.705,1.3,-1.38 (inactive),2.44,0.271,1.54,-1.67 (inactive),-0.604 (inactive),0.694 (inactive),3.44,1.09 (inactive),1.22,1.16,1.02,0.465
COC(=O)[C@@]1(Cc2ccc(F)cc2)[C@H]2c3cc(C(=O)N(C)C)n(CCN4CCOCC4)c3C[C@H]2CN1C(=O)c1ccccc1,0.59,-0.141,0.0141,0.58,1.63,1.51,0.654,1.56 (inactive),0.416,0.664,0.101,0.218 (inactive),0.323 (inactive),0.0727 (inactive),2.5,0.176 (inactive),0.246,-0.539,0.417,0.865
CCOC(=O)C1=CC[C@@H](c2ccc(F)cc2)N(S(=O)(=O)c2ccc(C)cc2)[C@H]1c1ccc([N+](=O)[O-])cc1,-0.283,-0.237,-0.0277,0.639,1.26,1.1,1,-0.507 (inactive),0.919,-0.0645,0.518,0.342 (inactive),1.32 (inactive),6.03 (inactive),2.5,0.543 (inactive),0.0322,-0.234,0.73,-0.0409
CC(C)=CCN(C(=O)C#Cc1ccccc1)[C@H](CO)c1ccccc1,-0.591,0.645,-0.0692,0.118,0.248,-0.141,0.283,-5.11 (inactive),0.223,-0.0994,0.95,-0.577 (inactive),-4.9 (inactive),36.4 (active),1.2,0.354 (inactive),-0.116,0.69,0.829,-0.0302
COCCOC(=O)N1C(=O)[C@@]2(c3ccccc31)[C@H](c1ccc(OCCO)cc1)N1[C@H](c3ccccc3)[C@H](c3ccccc3)OC(=O)[C@H]1[C@@H]2C(=O)N1CCN(c2ncccn2)CC1,-0.185,0.751,0.0323,0.559,1.47,1.33,1.24,-0.132 (inactive),0.742,0.107,1.54,1.52 (inactive),1.01 (inactive),5.4 (inactive),2.5,0.374 (inactive),0.101,1.34,1.05,0.241
